Source: PubChem BioAssay AID1159580 (chemical genetic matrix, 2015)
About 2,000 (36%) of roughly 5,500 compounds were called active. About 18% were inconclusive and are not listed. Rule as the data show it: active = normalized growth mostly below about 0.91 (no sharp cut-off); inconclusive = no clear call, values can overlap the other calls; inactive = mostly above about 0.92. Some of the results follow.

Test: chemical genetic growth profiling, strain panel (AID 1159580);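 also: tested at 20 µM; growth read once vehicle control cultures reached saturation at 30 °C; 1 = growth at the plate median or of vehicle wells; lower values mean less growth of the strain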
Settings: growth OD

Measured: normalized growth

CC1=CC(=O)c2ccccc2C1=O
inactive: S. cerevisiae deletion strains, locus YKL068W, hits give low values 1.01 | S. cerevisiae deletion strains, locus YKR026C, strain gcn3, hits give low values 1.03 | S. cerevisiae deletion strains, locus YKR091W, strain srl3, hits give low values 1.03 | S. cerevisiae deletion strains, locus YLL001W, strain dnm1, hits give low values 0.93 | S. cerevisiae deletion strains, locus YLL026W, hits give low values 0.997 | S. cerevisiae deletion strains, locus YLL041C, strain sdh2, hits give low values 1.04 | S. cerevisiae deletion strains, locus YLR258W, strain gsy2, hits give low values 0.933 | S. cerevisiae deletion strains, locus YLR262C, strain YPT6 (second series), hits give low values 0.916 | S. cerevisiae deletion strains, locus YLR320W, strain mms22, hits give low values 0.881 | S. cerevisiae deletion strains, locus YLR342W, strain FKS1, hits give low values 1.01 | S. cerevisiae deletion strains, locus YLR357W, strain rsc2, hits give low values 1.04 | S. cerevisiae deletion strains, locus YLR370C, strain arc18, hits give low values 0.958 | S. cerevisiae deletion strains, locus YLR384C, strain iki3, hits give low values 1.04 | S. cerevisiae deletion strains, locus YML120C, strain ndi1, hits give low values 0.968 | S. cerevisiae deletion strains, locus YMR125W, strain sto1, hits give low values 1.04 | S. cerevisiae deletion strains, locus YMR129W, hits give low values 1.01 | S. cerevisiae deletion strains, locus YMR231W, strain pep5, hits give low values 1.02 | S. cerevisiae deletion strains, locus YNL209W, strain ssb2, hits give low values 0.983 | S. cerevisiae deletion strains, locus YNL322C, strain KRE1 (second series), hits give low values 0.999 | S. cerevisiae deletion strains, locus YNR049C, strain mso1, hits give low values 1.02 | S. cerevisiae deletion strains, locus YOR001W, strain rrp6, hits give low values 0.923 | S. cerevisiae deletion strains, locus YOR070C, strain gyp1, hits give low values 0.959 | S. cerevisiae deletion strains, locus YOR080W, strain dia2, hits give low values 1.03 | S. cerevisiae deletion strains, locus YOR265W, strain rbl2, hits give low values 0.983 | S. cerevisiae deletion strains, locus YOR290C, strain snf2, hits give low values 1.02 | S. cerevisiae deletion strains, locus YPL078C, strain atp4, hits give low values 0.941 | S. cerevisiae deletion strains, locus YPL106C, strain sse1, hits give low values 0.904 | S. cerevisiae deletion strains, locus YPL240C, strain hsp82, hits give low values 1
active: S. cerevisiae deletion strains, locus YJR075W, strain HOC1, hits give low values 0.0628 | S. cerevisiae deletion strains, locus YKL009W, strain mrt4, hits give low values 0.0847 | S. cerevisiae deletion strains, locus YKL085W, strain MDH1 (second series), hits give low values 0.494 | S. cerevisiae deletion strains, locus YKL085W, strain MDH1, hits give low values 0.494 | S. cerevisiae deletion strains, locus YKL160W, strain elf1, hits give low values 0.822 | S. cerevisiae deletion strains, locus YKL190W, strain CNB1, hits give low values 0.0475 | S. cerevisiae deletion strains, locus YKR001C, strain vps1, hits give low values 0.0601 | S. cerevisiae deletion strains, locus YLR027C, strain aat2, hits give low values 0.862 | S. cerevisiae deletion strains, locus YLR039C, strain RIC1, hits give low values 0.0839 | S. cerevisiae deletion strains, locus YLR058C, strain SHM2, hits give low values 0.0596 | S. cerevisiae deletion strains, locus YLR102C, strain apc9, hits give low values 0.0585 | S. cerevisiae deletion strains, locus YLR113W, strain HOG1, hits give low values 0.294 | S. cerevisiae deletion strains, locus YLR221C, strain rsa3, hits give low values 0.819 | S. cerevisiae deletion strains, locus YLR262C, strain YPT6, hits give low values 0.155 | S. cerevisiae deletion strains, locus YLR268W, strain sec22, hits give low values 0.0659 | S. cerevisiae deletion strains, locus YLR330W, strain CHS5, hits give low values 0.0494 | S. cerevisiae deletion strains, locus YLR342W, strain FKS1 (second series), hits give low values 0.0779 | S. cerevisiae deletion strains, locus YLR371W, strain rom2, hits give low values 0.0598 | S. cerevisiae deletion strains, locus YLR418C, strain cdc73, hits give low values 0.0923 | S. cerevisiae deletion strains, locus YML016C, strain PPZ1, hits give low values 0.0501 | S. cerevisiae deletion strains, locus YML032C, strain rad52, hits give low values 0.112 | S. cerevisiae deletion strains, locus YML124C, strain tub3, hits give low values 0.0587 | S. cerevisiae deletion strains, locus YMR058W, strain fet3, hits give low values 0.832 | S. cerevisiae deletion strains, locus YMR078C, strain ctf18, hits give low values 0.0795 | S. cerevisiae deletion strains, locus YMR205C, strain PFK2, hits give low values 0.799 | S. cerevisiae deletion strains, locus YMR223W, strain ubp8, hits give low values 0.0622 | S. cerevisiae deletion strains, locus YMR263W, strain SAP30, hits give low values 0.0592 | S. cerevisiae deletion strains, locus YMR307W, strain GAS1, hits give low values 0.118 | S. cerevisiae deletion strains, locus YNL067W, strain RPL9B, hits give low values 0.0512 | S. cerevisiae deletion strains, locus YNL071W, strain lat1, hits give low values 0.543 | S. cerevisiae deletion strains, locus YNL128W, strain TEP1, hits give low values 0.0609 | S. cerevisiae deletion strains, locus YNL153C, strain GIM3, hits give low values 0.0481 | S. cerevisiae deletion strains, locus YNL183C, strain NPR1, hits give low values 0.393 | S. cerevisiae deletion strains, locus YNL233W, strain BNI4, hits give low values 0.0537 | S. cerevisiae deletion strains, locus YNL248C, strain rpa49, hits give low values 0.883 | S. cerevisiae deletion strains, locus YNL250W, strain rad50, hits give low values 0.513 | S. cerevisiae deletion strains, locus YNL271C, strain bni1, hits give low values 0.705 | S. cerevisiae deletion strains, locus YNL298W, strain CLA4, hits give low values 0.363 | S. cerevisiae deletion strains, locus YNL307C, strain MCK1, hits give low values 0.0683 | S. cerevisiae deletion strains, locus YNL322C, strain KRE1, hits give low values 0.047 | S. cerevisiae deletion strains, locus YNR052C, strain pop2, hits give low values 0.12 | S. cerevisiae deletion strains, locus YOL006C, strain TOP1, hits give low values 0.0979 | S. cerevisiae deletion strains, locus YOL147C, strain pex11, hits give low values 0.0692 | S. cerevisiae deletion strains, locus YOR061W, strain CKA2, hits give low values 0.05 | S. cerevisiae deletion strains, locus YOR069W, strain VPS5, hits give low values 0.0532 | S. cerevisiae deletion strains, locus YOR083W, strain WHI5, hits give low values 0.882 | S. cerevisiae deletion strains, locus YOR106W, strain vam3, hits give low values 0.818 | S. cerevisiae deletion strains, locus YOR136W, strain idh2, hits give low values 0.0688 | S. cerevisiae deletion strains, locus YOR144C, strain elg1, hits give low values 0.063 | S. cerevisiae deletion strains, locus YOR184W, strain ser1, hits give low values 0.0695 | S. cerevisiae deletion strains, locus YOR231W, strain MKK1, hits give low values 0.277 | S. cerevisiae deletion strains, locus YOR270C, strain vph1, hits give low values 0.776 | S. cerevisiae deletion strains, locus YOR316C, strain cot1, hits give low values 0.0564 | S. cerevisiae deletion strains, locus YPL051W, strain arl3, hits give low values 0.892 | S. cerevisiae deletion strains, locus YPL055C, strain LGE1, hits give low values 0.0708 | S. cerevisiae deletion strains, locus YPL241C, strain CIN2, hits give low values 0.0549 | S. cerevisiae deletion strains, locus YPL256C, strain CLN2, hits give low values 0.356 | S. cerevisiae deletion strains, locus YPR119W, strain clb2, hits give low values 0.063 | S. cerevisiae deletion strains, locus YPR141C, strain kar3, hits give low values 0.859 | S. cerevisiae deletion strains, locus YPR163C, strain tif3, hits give low values 0.0724 | S. cerevisiae deletion strains, locus YPR167C, strain met16, hits give low values 0.0586 | S. cerevisiae deletion strains, strain wtn01, hits give low values 0.0598 | S. cerevisiae strains, strain wild type, hits give low values 0.0461
